Source: PubChem BioAssay
KB-V1 MDR tox – kills drug-selected multidrug resistant KB-V1 cells; KB-V1 MDR cells viability, CellTiter-Glo, 72 h; Potency, µM (doses to about 46.1 µM), hits mostly cytotoxic; 400,000 compounds, 3.4% hits; AID 1347076; also: nearly all actives have a fitted effect of over 60% in size
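Potencies derive from concentration-effect curves fitted to normalized luminescence (CellTiter-Glo) of KB-V1 cells treated for 72 h at 37 degrees C in phenol-red-free DMEM containing 10% FBS.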
HT1080 IDH1KD tx – HT-1080 IDH1 knockdown cell toxicity (counter line); AID 686971; HT-1080 IDH1 knockdown viability, ATP luminescence, 48 h; 360,000 compounds, 2% hits; Potency, µM (doses to about 46.1 µM), for the others: at the top dose activity, negative = toxicity, actives largely listed as cytotoxic;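 also: 0% = DMSO wells and -100% = cell-free medium wells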
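Knockdown cells (IDH1KD HT-1080) received compounds 2 h after plating at 750 cells/well and were kept 48 h at 37 °C in 5% FBS RPMI. A CellTiter-Glo luminescence read gave % activity for curve fitting.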
DT40 TDP1 no CPT – qHTS for Inhibitors of human tyrosyl-DNA phosphodiesterase 1 (TDP1): qHTS in cells in absence of CPT. DT40 Tdp1-/- hTDP1 cells, no CPT, ATP luminescence, 48 h. 420,000 compounds, 15% hits. Potency, µM (doses to about 46.2 µM), without a hit: top-dose activity change, negative = growth inhibition, hits mostly inhibitors; also: nearly all actives have a fitted effect of over 55% in size
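Cells were dispensed at 400 per well, compounds added by pin tool, plates incubated ≥48 hr at 37 °C, then CellTiter-Glo added for 30 min at room temperature before luminescence reading. Line: DT40 Tdp1-/- complemented with hTDP1; camptothecin omitted.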
DT40 TDP1 CPT – DT40-hTDP1 cell growth loss with CPT; Potency, µM (top dose mostly 46.2 µM), inactives show top-dose activity change, negative = growth inhibition, usual class: inhibitors; chicken DT40 Tdp1-/-;hTDP1 cells + 20 nM CPT, ATP luminescence, 48 h; 420,000 compounds, 12% hits; also: nearly all actives have a fitted effect of over 55% in size
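Cell growth measured by CellTiter-Glo luminescence after a minimum 48 h, 37 C compound exposure with 20 nM CPT in Tdp1-knockout DT40 cells stably expressing hTDP1, seeded 400/well; qHTS titration format.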
HT1080-NT tox – kills 2HG-producing HT-1080-NT fibrosarcoma cells. Potency, µM (titrated, usually from 46.1 µM), inactives show top-dose activity, negative = less viability, hits mostly cytotoxic. 360,000 compounds, 1.6% hits. HT-1080-NT fibrosarcoma viability, CellTiter-Glo ATP luminescence, 48 h;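 also: NT is the 2HG producing partner of a matched IDH1 knockdown line; 0% = DMSO-treated cells and -100% = media-only wells without cells; nearly all actives have a fitted effect of over 55% in size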
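Toxicity toward the 2HG-producing NT line was scored as %Activity, normalised to DMSO and no-cell wells, from CellTiter-Glo luminescence after 48 hours' treatment.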
KB-3-1 cytotox – kills parental KB-3-1 adenocarcinoma cells; KB-3-1 viability, CellTiter-Glo ATP luminescence, 72 h; Potency, µM (highest dose often 46.1 µM), hits mostly cytotoxic; 400,000 compounds, 1.4% hits; AID 1347075; also: nearly all actives have a fitted effect of over 60% in size
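Cells are dispensed, compounds pinned in, plates held at 37 °C for 72 h, then CellTiter-Glo is added and luminescence read after 10 minutes. Cell line: parental KB-3-1 in phenol-red-free DMEM, 10% FBS.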
* = called active by the depositor; i = inactive; ? = inconclusive; · = not tested or not shown; [ ] = another dose, or the depositor's remark. In the library only some 19% were active in any assay of this set; here they are far more common. Calls follow the shape of the dose curve; as a rule, active = well fitted curve in the direction sought with a large enough effect; inconclusive = small, poorly fitted or top-dose-only effect, or another doubt; inactive = no such curve, though single readings can be large; an effect the other way counts as inactive or inconclusive. Unless noted, % is scaled to controls: 0 for no effect and ±100 for the full control effect; potency is read from the fitted curve at half-maximal effect.

SMILES	KB-V1 MDR tox	HT1080 IDH1KD tx	DT40 TDP1 no CPT	DT40 TDP1 CPT	HT1080-NT tox	KB-3-1 cytotox
CC(=O)N1CCc2c(sc3c2c(=O)n(-c2ccccc2)c(=O)n3CC(=O)c2ccccc2)C1	?	·	-29%	25%	·	i
CCC(C(=O)OCC(=O)c1c(N)n(CC(C)C)c(=O)n(C)c1=O)c1ccccc1 (centres undefined)	?	-20%	23µM*	21µM*	-6%	?
CN(C)C(=S)NC(=O)C12CC3(C)CC(C)(CC(C)(C3)C1)C2	i	-1%	1.3µM*	-12%	14%	i
COc1ccc(NC(=O)c2ccc3ccccc3c2)cc1NS(=O)(=O)c1ccc(F)cc1	21µM*	6%	?	?	7%	i
CCc1ccc(NC(=O)CC2C(=O)N(c3ccc(Cl)cc3)C(=O)N2C2CCCC2)cc1 (centres undefined)	·	·	18µM*	?	·	·
O=C(OCc1cn([C@@H]2CN(C(=O)C3CCCCC3)[C@@H](c3ccccc3)C[C@H]2O)nn1)c1ccccc1	i	14%	?	0%	5%	i
O=C1c2cccc3cccc(c23)C(=O)N1CC1CCN(CC(O)COCc2ccc3c(c2)OCO3)CC1 (centres undefined)	?	21µM*	?	?	21µM*	?
CCN1CCN(c2ccc(S(=O)(=O)N3CCOCC3)cc2NC(=O)CCC(C)C)CC1	i	8%	-20%	-2%	-10%	i
COc1ccc(CSc2nnnn2Cc2ccccc2)cc1OC	23µM*	2%	-30%	-16%	3%	i
COc1ccc(Cl)cc1NC(=O)c1nc(S(C)(=O)=O)ncc1N(Cc1ccc(C)cc1)Cc1ccco1	·	·	9.2µM*	8.2µM*	·	·
OC1CCC(NC(=S)Nc2ccc(SC(F)F)cc2)CC1 (centres undefined)	i	-13%	?	?	0%	i
O=C(Nc1nc(-c2ccncc2)cs1)c1ccc(F)cc1	i	3%	-8%	5%	1%	i
CC(C)c1ccc2c(c1)C1(NN=C(c3ccccc3)S1)C(=O)N2 (centres undefined)	i	?	6.5µM*	3.7µM*	26µM*	?
Cc1cc(NC(=O)CCC(=O)N(CCC(C)C)C(C(=O)NCC2CCCO2)c2ccccc2C)no1 (centres undefined)	i	-10%	?	-11%	-8%	i
CCCCNC(=O)C(CC)n1c(SCc2cccc(F)c2)nc2ccncc21 (centres undefined)	i	·	?	10µM*	·	i
CCOC(=O)c1cn(Cc2ccccc2)c(C(=O)OC(C)(C)C)c1O	?	-3%	-11%	23µM*	-2%	i
COc1ccc(NS(=O)(=O)c2ccc(C)c(NC(=O)NC3CCCCC3)c2)cc1	i	-13%	?	?	0%	i
CCN1C(C(=O)c2ccccc2)=C(OC(=O)c2ccc(OC)cc2)c2ccccc2S1(=O)=O	·	·	6.5µM*	4.6µM*	·	·
O=C(COc1ccccc1C(=O)Nc1ccccc1)Nc1ccc(Br)cc1	i	·	?	?	·	i
Cc1ccc(-c2ccc(/C=N/NC(=O)Cc3nnc(N)s3)o2)cc1Cl	i	1%	-29%	?	5%	i
COc1ccc(NC(=O)c2cc(C3CCCCN3S(=O)(=O)Cc3ccccc3)on2)c(C)c1 (centres undefined)	i	-6%	-94%	-84%	4%	i
Cc1ccc(C(=O)Cn2c(=N)n(CCN3CCOCC3)c3ccccc32)cc1	i	-4%	?	?	-7%	i
COc1ccc(C2C=C(c3ccccc3)Nc3nc(NS(=O)(=O)c4ccc(Cl)cc4)nn32)cc1 (centres undefined)	i	·	16µM*	?	·	i
COc1cc2nc(CN(C)Cc3ccc(Cl)cc3)[nH]c(=O)c2cc1OC	?	10%	26µM*	?	17%	?
COCc1c(C(=O)N2CCN(Cc3ccc4c(c3)OCO4)CC2)oc2ccccc12	i	-1%	?	?	-2%[9.24 µM]	?
SMILES	KB-V1 MDR tox	HT1080 IDH1KD tx	DT40 TDP1 no CPT	DT40 TDP1 CPT	HT1080-NT tox	KB-3-1 cytotox
CCOC(=O)c1c(NC(=O)CN2C(=O)NC(C)(c3ccc(OC(F)F)cc3)C2=O)sc(C)c1C (centres undefined)	i	-29%	16µM*	21µM*	?	i
Cc1ccc(Sc2ccc(CN3CCCC3)cc2[N+](=O)[O-])cc1	i	-9%	5.8µM*	6.5µM*	-17%	i
CN(C)S(=O)(=O)c1cccc(NC(=O)c2cc(-c3cccs3)nn2-c2ccccc2)c1	5.8µM*	2%	15µM*	?	4%	i
NC1(c2ccc(-c3nc4ccn5c(=O)[nH]nc5c4cc3-c3ccccc3)cc2)CCC1	i	·	0.6µM*	0.38µM*	·	i
Cc1ccc(NC(=O)c2nc(S(C)(=O)=O)ncc2N(Cc2ccc(C(C)(C)C)cc2)Cc2ccco2)cc1C	i	·	?	?	·	i
COc1ccc(C2/C(=C(/O)c3ccccc3)C(=O)C(=O)N2c2ccccn2)cc1 (centres undefined)	i	9%	18%	-3%	?	i
C[C@H](NC(=O)c1nc[nH]c1C(=O)N[C@@H](Cc1ccccc1)C(=O)OCc1ccccc1)C(=O)OC(C)(C)C	i	-20%	-28%	?	-2%	i
CN1CCN(c2ccc3c(c2)OC[C@@H](Cc2ccccc2)NS3(=O)=O)CC1	i	11%	?	-17%	8%	i
CCC(CO)NC(=O)c1cccc(S(=O)(=O)N2c3ccccc3CC2C)c1 (centres undefined)	i	-5%	?	-8%	-3%	i
CCCCCCCCCCCC[n+]1ccc(/C=C/c2c[nH]c3ccccc23)c2ccccc21	i	·	2.2µM*	2.5µM*	·	?
O=S(=O)(c1ccc(Cl)cc1)N1CCN(Cc2ccc(O)c3ncccc23)CC1	?	?	5.8µM*	6.5µM*	?	i
COc1ccc(NC(=O)[C@@H]2CCCN2S(=O)(=O)c2ccc(Cl)cc2)cc1	i	10%	?	?	1%	i
Cc1ccc(C(=O)OCC(=O)Nc2ccc3c(c2)OCO3)cc1S(=O)(=O)N1CCOCC1	i	15%	-9%	9%	8%	i
CNC(=O)C1(C)CCN1C(=O)Cc1ccc(C(C)C)cc1 (centres undefined)	i	22%	-18%	-1%	?	i
CC(C)Cn1cc(NC(=O)Nc2cccc(C(F)(F)F)c2)c2ccccc2c1=O	i	·	?	21µM*	·	?
COc1ccc(OC)c(NC(=O)CCN2CCN(CCO)CC2)c1	i	-1%	1%	9%	-5%	i
Cc1ccc(-n2cccc2C(=S)N=P(N(C)C)(N(C)C)N(C)C)cc1	3.3µM*	8.2µM*	1.6µM*	2.1µM*	?	8.2µM*
CCCN(CCC)C(=O)Cn1c(=O)n(-c2ccc(CC)cc2)c(=O)c2c3c(sc21)CCC3	i	·	16µM*	?	·	i
